# Measurements taken from the antibiotic and cytotoxicity screens of Wong et al. (2023).
# The whole screen tested about 39,000 compounds, of which about 1,500 (3.8%) were called active. For the sample, actives were picked, then their nearest neighbours and some compounds at random.
# System: HSkMC (human skeletal muscle cells)
# Assay: cytotoxicity call (relative viability < 0.9)
# Conditions: 10 µM
row,SMILES,cytotoxicity call
1,C[C@@H]1CN([C@@H](C)CO)C(=O)c2cc(NS(=O)(=O)c3ccc(Cl)cc3)ccc2O[C@@H](C)CCCCO[C@@H]1CN(C)C(=O)Nc1ccc(C(F)(F)F)cc1,inactive
2,COc1ccccc1C(=O)Nc1ccc2c(c1)C(=O)N(C)[C@@H]1CC[C@H](CC(=O)NCc3ccc(Cl)c(Cl)c3)O[C@@H]1CO2,inactive
3,COc1ccc2c3c(n(c2c1)C)[C@@H](CO)N(C[C@]13CN(C1)C(=O)Nc1cccc(c1)F)C(=O)C1CCOCC1,inactive
4,Cc1cc(C(C)(C)CC(C)(C)C)ccc1OCCOCC[N+](C)(C)Cc1ccccc1.[Cl-],active
5,COc1ccc2c3c(n(c2c1)C)[C@@H](CO)N(C[C@]13CN(C1)C(=O)c1ccncc1)C(=O)C1CCOCC1,inactive
6,COc1ccc2c3c([nH]c2c1)[C@@H](CO)N(C[C@]13CCN(CC1)C(=O)Nc1ccccc1)C(=O)Nc1ccc(cc1)F,inactive
7,C[C@@H]1CN([C@@H](C)CO)C(=O)Cc2cc(NC(=O)Cc3cn(C)c4ccccc34)ccc2O[C@@H]1CN(C)Cc1ccc(-c2ccccc2)cc1,inactive
8,COC(=O)COc1nsnc1N1CCOCC1,inactive
9,COC(=O)C[C@H]1CC[C@@H]2[C@H](COC[C@H](O)CN2S(=O)(=O)c2cn(C)cn2)O1,inactive
10,CO[C@H]1CN(C)C(=O)c2cc(NC(=O)c3ccc(F)cc3)ccc2OC[C@@H](C)N(C(=O)CN(C)C)C[C@@H]1C,inactive
11,CCN1C(=O)S[C@@H](CC(=O)O)C1=O,inactive
12,C[C@@H]1CN([C@H](C)CO)C(=O)c2cc(NC(=O)Nc3ccc(C(F)(F)F)cc3)ccc2O[C@@H](C)CCCCO[C@H]1CN(C)C(=O)c1ccccc1,active
13,Cc1noc(C)c1NC(=O)Nc1ccc2c(c1)CC(=O)N([C@@H](C)CO)C[C@H](C)[C@H](CN(C)S(=O)(=O)c1cn(C)cn1)O2,inactive
14,C[C@H]1CN([C@@H](C)CO)C(=O)c2cccc(NC(=O)Nc3ccc(F)cc3)c2O[C@@H]1CN(C)Cc1ccc(-c2ccccc2)cc1,inactive
15,C[C@H](CO)N1C[C@H](C)[C@@H](CN(C)C(=O)Nc2ccc(F)cc2)Oc2ccc(NC(=O)Nc3ccc(C(F)(F)F)cc3)cc2C1=O,inactive
16,C[C@@H]1CN([C@H](C)CO)C(=O)Cc2cc(NS(C)(=O)=O)ccc2O[C@H]1CN(C)Cc1ccc(C(F)(F)F)cc1,inactive
17,C[C@H](CO)N1C[C@H](C)[C@H](CN(C)CC2CCCCC2)Oc2c(NC(=O)c3nc4ccccc4s3)cccc2C1=O,inactive
18,C[C@H](CO)N1C[C@H](C)[C@H](CN(C)Cc2ccc(Cl)c(Cl)c2)Oc2ccc(NS(=O)(=O)c3ccc(Cl)cc3)cc2CC1=O,active
19,Cc1noc(C)c1NC(=O)Nc1ccc2c(c1)C(=O)N([C@H](C)CO)C[C@@H](C)[C@H](CN(C)Cc1ccc(Cl)c(Cl)c1)OCCCC[C@@H](C)O2,inactive
20,COc1ccc2c3c([nH]c2c1)[C@H](CO)N(Cc1ccc(cc1)Cl)C[C@]13CCN(CC1)Cc1nccs1,inactive
21,Cc1c2oc3c(C)ccc(C(=O)N[C@@H]4C(=O)N[C@H](C(C)C)C(=O)N5CCC[C@H]5C(=O)N(C)CC(=O)N(C)[C@@H](C(C)C)C(=O)O[C@@H]4C)c3nc-2c(C(=O)N[C@@H]2C(=O)N[C@H](C(C)C)C(=O)N3CCC[C@H]3C(=O)N(C)CC(=O)N(C)[C@@H](C(C)C)C(=O)O[C@@H]2C)c(N)c1=O,active

row,SMILES,cytotoxicity call
1,Cn1cnc(S(=O)(=O)N2C[C@@H](O)COC[C@@H]3O[C@H](CC(=O)N4CCN(c5ccccc5)CC4)CC[C@H]32)c1,inactive
2,C[C@H]1CCCCO[C@H](CN(C)CC2CCCCC2)[C@@H](C)CN([C@@H](C)CO)C(=O)c2cc(NC(=O)Nc3ccccc3)ccc2O1,inactive
3,C[C@@H]1CN([C@H](C)CO)C(=O)c2cc(NS(C)(=O)=O)ccc2O[C@@H](C)CCCCO[C@@H]1CN(C)C(=O)CCCN(C)C,inactive
4,COc1ccc(S(=O)(=O)Nc2cccc3c2O[C@H](CN(C)S(=O)(=O)c2cn(C)cn2)[C@@H](C)CN([C@@H](C)CO)C3=O)cc1,inactive
5,CC(C)NC(=O)Nc1ccc2c(c1)C(=O)N([C@H](C)CO)C[C@H](C)[C@@H](CN(C)S(C)(=O)=O)OCCCC[C@@H](C)O2,inactive
6,C[C@@H]1CCCCO[C@H](CN(C)Cc2ccccc2)[C@@H](C)CN([C@H](C)CO)C(=O)c2cc(NC(=O)Nc3ccc(C(F)(F)F)cc3)ccc2O1,active
7,Cc1noc(C)c1NC(=O)Nc1ccc2c(c1)C(=O)N([C@H](C)CO)C[C@@H](C)[C@@H](CN(C)S(=O)(=O)c1c(C)noc1C)O2,inactive
8,COc1ccccc1C(=O)Nc1ccc2c(c1)C(=O)N(C)[C@H]1CC[C@H](CC(=O)NCc3ccc(Cl)c(Cl)c3)O[C@@H]1CO2,inactive
9,Cc1ccc(S(=O)(=O)Nc2ccc3c(c2)C(=O)N([C@H](C)CO)C[C@H](C)[C@H](CN(C)Cc2ccncc2)OCCCC[C@H](C)O3)cc1,inactive
10,C[C@@H]1CN([C@H](C)CO)C(=O)c2cc(NC(=O)Nc3ccc(C(F)(F)F)cc3)ccc2O[C@@H]1CN(C)C(=O)Nc1ccc(F)cc1,active
11,COc1ccc(S(=O)(=O)Nc2ccc3c(c2)C(=O)N([C@@H](C)CO)C[C@@H](C)[C@H](CN(C)C(=O)Nc2ccc(F)cc2)OCCCC[C@@H](C)O3)cc1,inactive
12,CCn1nc(C)c([C@@H](C)N)c1C,inactive
13,COc1ccc(NC(=O)Nc2cccc3c2O[C@@H](CN(C)Cc2ccc(Oc4ccccc4)cc2)[C@H](C)CN([C@@H](C)CO)C3=O)cc1,inactive
14,C[C@@H]1CN([C@@H](C)CO)C(=O)Cc2cc(NC(=O)Nc3ccccc3)ccc2O[C@@H]1CN(C)Cc1ccc(C(F)(F)F)cc1,active
15,C[C@H]1CN([C@@H](C)CO)C(=O)Cc2cc(NC(=O)Nc3ccc(C(F)(F)F)cc3)ccc2O[C@H]1CN(C)Cc1ccncc1,inactive
16,CCOc1ccn(-c2ccc(F)cc2)c(=O)c1C(=O)Nc1ccc(Oc2ccnc(N)c2Cl)c(F)c1,inactive
17,C[C@H](CO)N1C[C@H](C)[C@@H](CN(C)CC2CCCCC2)OCCCC[C@H](C)Oc2ccc(NC(=O)Nc3ccc(C(F)(F)F)cc3)cc2C1=O,active
18,COc1ccc(S(=O)(=O)N2C[C@@H](O)COC[C@@H]3O[C@H](CC(=O)NCCCN4CCOCC4)CC[C@H]32)cc1,inactive
19,O=C(CCCN1CCC(O)(c2ccc(Br)cc2)CC1)c1ccc(F)cc1,inactive
20,N#Cc1c(Oc2ccc(F)c(NC(=O)Cc3cccc(C(F)(F)F)c3)c2)ccc2nc(NC(=O)C3CC3)sc12,active
